“And” between values parts separate entries of the source, which are not always exact repeats. Identical values can stand only once. A structure can be active in one record and inactive in another. The source made the active and inactive calls. Entries that show only a call come without a potency. Unless noted, the call rests on the fitted dose curve; in most records, active means well fitted curve in the direction sought with a large enough effect in the repeat runs; inconclusive means weak or mixed curves; inactive means no such curve, though single readings can be large; an effect the other way counts as inactive or inconclusive.
Legend:
[1] = qHTS assay to test for compound auto fluorescence at 535 nm (green) in HEK293 cells (AID 720680)
[2] = qHTS assay to test for compound auto fluorescence at 460 nm (blue) in HEK293 cell free culture (AID 720681)
Outline: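 Blue fluorescence (Ex 405/Em 460 nm, triamterene-equivalent) was read immediately after pin transfer of compound or DMSO into medium (DMEM, 10% FBS) without cells.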

[3] = qHTS assay to test for compound auto fluorescence at 535 nm (green) in HEK293 cell free culture (AID 720682)
Outline: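 Green-channel intensity (Ex/Em 485/535 nm) was recorded from compound-treated wells containing only DMEM with 10% FBS. Fluorescein provided the equivalency standard.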

[4] = qHTS assay to test for compound auto fluorescence at 590 nm (red) in HEK293 cell free culture (AID 720683)
Outline: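 Red-channel autofluorescence of compounds in culture medium (DMEM, 10% FBS), no cells, measured at 540/590 nm. Rose Bengal sodium is the reference fluorophore for equivalence.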

[5] = qHTS assay to test for compound auto fluorescence at 590 nm (red) in HepG2 cell free culture (AID 720684)
Outline: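 No cells present: MEM + 10% FBS only. Compound pinned in, red label read (540/590 nm). Activity = fluorescence equivalent to Rose Bengal sodium.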

[6] = qHTS assay to test for compound auto fluorescence at 460 nm (blue) in HepG2 cell free culture (AID 720685)
Outline: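 Cell-free plates of MEM plus 10% FBS received 23 nL compound or DMSO vehicle; blue-channel (405/460 nm) intensity scored against triamterene as reference fluorophore.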

[7] = qHTS assay to test for compound auto fluorescence at 535 nm (green) in HepG2 cell free culture (AID 720686)
[8] = qHTS assay to test for compound auto fluorescence at 460 nm (blue) in HepG2 cells (AID 720687)
Outline: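 Blue-channel autofluorescence (Ex/Em 405/460 nm, triamterene-equivalent) was measured after 1 hr compound exposure at 37 C, 5% CO2. Cells were HepG2, plated overnight at 37 C in MEM plus 10% FBS.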

[9] = molecular target: Glucocorticoid receptor (Homo sapiens) (UniProt P04150); test: qHTS assay to identify small molecule agonists of the glucocorticoid receptor (GR) signaling pathway (AID 720691; active means well fitted activation curve with a large enough effect in the signal ratio in the repeat runs, not every such curve was filed as active; inconclusive means weak or mixed curves, or effect the other way; inactive means no such curve, though single readings can be large or run the other way; the % refers to the signal ratio); conditions: GR-bla HeLa, beta-lactamase reporter ratio, 18 h; activation: at 62.4 µM (top of the series)
Outline: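 Compounds in DMSO, alongside positive controls, were added to GR-bla HeLa reporter cells and incubated 18 h at 37 C; GRE-driven beta-lactamase was detected by fluorescence after 2 h with FRET substrate at room temperature.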

[10] = qHTS assay to identify small molecule antagonists of the glucocorticoid receptor (GR) signaling pathway - cell viability counter screen (AID 720693); further: nearly all actives have a fitted effect of over 55% in size
[11] = qHTS assay for identifying genotoxic compounds that show differential cytotoxicity against isogenic chicken DT40 cell lines with known DNA damage response pathways - wild type cell line (AID 743012); further: nearly all actives have a fitted effect of over 60% in size; further: potency means the concentration at half of the fitted maximal effect
Outline: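 Viability of DNA repair-proficient chicken DT40 cells was assessed by CellTiter-Glo luminescence following 40 h compound exposure at 37 C/5% CO2.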

[12] = qHTS assay for identifying genotoxic compounds that show differential cytotoxicity against isogenic chicken DT40 cell lines with known DNA damage response pathways - Rev3 mutant cell line (AID 743014); further: nearly all actives have a fitted effect of over 55% in size; further: potency means the concentration at half of the fitted maximal effect
[13] = qHTS assay for identifying genotoxic compounds that show differential cytotoxicity against isogenic chicken DT40 cell lines with known DNA damage response pathways - Rad54/Ku70 mutant cell line (AID 743015); further: nearly all actives have a fitted effect of over 60% in size; further: potency means the concentration at half of the fitted maximal effect
[14] = qHTS assay to identify small molecule antagonists of the androgen receptor (AR) signaling pathway - cell viability counter screen (AID 743033; further: nearly all actives have a fitted effect of over 45% in size; further: potency means the concentration at half of the fitted maximal effect)
[15] = qHTS assay to identify small molecule antagonists of the androgen receptor (AR) signaling pathway using the MDA cell line - cell viability counter screen (AID 743041; further: nearly all actives have a fitted effect of over 45% in size; further: potency means the concentration at half of the fitted maximal effect)
Outline: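 Using the breast carcinoma line MDA-kb2 AR-luc, test chemicals were co-incubated with R1881 for 16 h; CellTiter-Fluor reagent, added at 15.5 h, provided a fluorescence measure of live cells.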

[16] = molecular target: Androgen receptor (Homo sapiens) (UniProt P10275); test: qHTS assay to identify small molecule agonists of the androgen receptor (AR) signaling pathway using the MDA cell line (AID 743040; further: nearly all actives have a fitted effect of over 20% in size)
Outline: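 Stable MMTV-luciferase reporter in MDA-kb2 cells; note the promoter carries GR as well as AR response elements. 16 h compound treatment, 37C, 0% CO2; ONE-Glo luminescence endpoint.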

[17] = molecular target: Androgen receptor (Homo sapiens) (UniProt P10275); test: qHTS assay to identify small molecule antagonists of the androgen receptor (AR) signaling pathway using the MDA cell line (AID 743042; further: nearly all actives have a fitted effect of over 55% in size; further: potency means the concentration at half of the fitted maximal effect)
Outline: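 Antagonist mode: compounds plus R1881 agonist added to MDA-kb2 AR-luc cells, incubated 16 h at 37C. Luciferase reporter luminescence quantified, with multiplexed CellTiter-Fluor readout for cell viability.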

[18] = molecular target: Glucocorticoid receptor (Homo sapiens) (UniProt P04150); test: qHTS assay to identify small molecule antagonists of the glucocorticoid receptor (GR) signaling pathway (AID 720692; active means well fitted inhibition curve with a large enough effect in the signal ratio in the repeat runs, not every such curve was filed as active; inconclusive means weak or mixed curves, or effect the other way; inactive means no such curve, though single readings can be large or run the other way; the % refers to the signal ratio; further: potency means the concentration at half of the fitted maximal effect)
Outline: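 In a 1536-well cell format, compounds were added 4 h after seeding GR-bla HeLa cells, together with dexamethasone at 5 nM final; reporter activity was measured by FRET-substrate fluorescence following 18 h at 37 C.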

[19] = molecular target: Androgen receptor (Homo sapiens) (UniProt P10275); test: qHTS assay to identify small molecule agonists of the androgen receptor (AR) signaling pathway (AID 743036; active means well fitted activation curve with a large enough effect in the signal ratio in the repeat runs, with a control signal flat, not every such curve was filed as active; inconclusive means weak or mixed curves, or effect the other way; inactive means no such curve, though single readings can be large or run the other way; the % refers to the signal ratio)
Outline: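 Cell-based FRET reporter assay: HEK293 line with a UAS-beta-lactamase construct, compounds added in DMSO, 16 h exposure at 37C, then 2 h substrate step at room temperature and fluorescence intensity read.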

Sequence of Androgen receptor (Homo sapiens) (P10275 whole entry, looked up): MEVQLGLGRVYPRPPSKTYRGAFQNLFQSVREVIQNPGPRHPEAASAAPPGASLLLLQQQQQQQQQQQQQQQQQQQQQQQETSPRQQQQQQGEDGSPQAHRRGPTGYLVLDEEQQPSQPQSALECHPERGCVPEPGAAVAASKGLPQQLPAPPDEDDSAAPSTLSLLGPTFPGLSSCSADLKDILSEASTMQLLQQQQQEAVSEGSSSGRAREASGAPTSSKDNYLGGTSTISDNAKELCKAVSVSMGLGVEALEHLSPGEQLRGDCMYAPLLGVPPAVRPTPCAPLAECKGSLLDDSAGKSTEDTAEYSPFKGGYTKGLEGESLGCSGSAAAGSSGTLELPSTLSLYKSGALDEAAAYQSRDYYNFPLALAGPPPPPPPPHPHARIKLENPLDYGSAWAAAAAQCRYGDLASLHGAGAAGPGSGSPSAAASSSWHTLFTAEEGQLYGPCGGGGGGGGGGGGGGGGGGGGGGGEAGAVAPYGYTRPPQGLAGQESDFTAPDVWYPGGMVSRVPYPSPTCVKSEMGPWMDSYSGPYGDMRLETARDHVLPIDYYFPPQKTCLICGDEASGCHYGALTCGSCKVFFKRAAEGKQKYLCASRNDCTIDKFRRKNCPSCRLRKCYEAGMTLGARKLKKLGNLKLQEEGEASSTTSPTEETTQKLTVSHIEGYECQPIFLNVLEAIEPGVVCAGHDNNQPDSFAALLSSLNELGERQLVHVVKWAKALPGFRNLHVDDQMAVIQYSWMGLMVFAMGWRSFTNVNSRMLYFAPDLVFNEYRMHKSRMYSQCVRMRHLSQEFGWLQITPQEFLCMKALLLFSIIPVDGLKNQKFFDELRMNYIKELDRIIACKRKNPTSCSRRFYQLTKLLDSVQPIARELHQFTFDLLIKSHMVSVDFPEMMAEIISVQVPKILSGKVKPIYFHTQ
Sequence of Glucocorticoid receptor (Homo sapiens) (P04150 whole entry, looked up): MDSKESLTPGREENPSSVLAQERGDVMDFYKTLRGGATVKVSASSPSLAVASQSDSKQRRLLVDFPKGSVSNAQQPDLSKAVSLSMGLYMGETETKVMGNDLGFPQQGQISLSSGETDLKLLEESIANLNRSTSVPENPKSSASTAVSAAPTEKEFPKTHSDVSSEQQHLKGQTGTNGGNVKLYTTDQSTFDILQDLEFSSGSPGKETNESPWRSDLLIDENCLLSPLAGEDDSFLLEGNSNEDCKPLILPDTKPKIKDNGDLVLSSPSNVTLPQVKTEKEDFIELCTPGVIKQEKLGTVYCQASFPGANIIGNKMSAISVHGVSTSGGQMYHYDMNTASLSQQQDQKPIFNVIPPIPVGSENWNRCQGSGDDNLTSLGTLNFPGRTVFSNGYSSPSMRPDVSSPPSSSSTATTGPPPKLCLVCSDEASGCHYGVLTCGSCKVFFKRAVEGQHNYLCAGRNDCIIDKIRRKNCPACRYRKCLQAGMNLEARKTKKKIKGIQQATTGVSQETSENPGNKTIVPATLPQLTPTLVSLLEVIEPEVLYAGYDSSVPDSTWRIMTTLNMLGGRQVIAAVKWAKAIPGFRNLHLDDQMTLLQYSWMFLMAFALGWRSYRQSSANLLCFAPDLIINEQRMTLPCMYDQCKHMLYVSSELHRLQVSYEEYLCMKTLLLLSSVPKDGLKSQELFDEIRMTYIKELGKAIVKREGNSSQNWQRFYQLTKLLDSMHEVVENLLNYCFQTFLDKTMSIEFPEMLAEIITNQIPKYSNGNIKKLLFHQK

Row | Compound | outcome [1] | Potency [2] | outcome [3] | outcome [4] | outcome [5] | Potency [6] | Potency [7] | Potency [8] | Potency [9] | Potency [10] | Potency [11] | Potency [12] | Potency [13] | Potency [14] | Potency [15] | activation [9] | outcome [16] | Potency [17] | Potency [18] | outcome [19]
1 | Nc1ccccc1-c1ccccc1 | inactive | inactive | inactive | inactive | inactive | inactive | inactive | inactive | inactive | inactive | inactive | inactive | inactive | inactive | inactive | – | – | – | – | –
2 | CCOP(=O)(OCC)Oc1cc(C)nc(C(C)C)n1 | inactive | inactive | inactive | inactive | inactive | inactive | inactive | inactive | inactive | inactive | inactive | inactive | inactive | inactive | inactive | – | – | – | – | –
3 | CC(C)=CCN1CC[C@@]2(C)c3cc(O)ccc3C[C@@H]1[C@@H]2C | inactive | inactive | inactive | inactive | inactive | inactive | inactive | inactive | – | inactive | 19 µM (active) | 26.9 µM (active) | 60.2 µM (active) | inactive | – | – | – | – | – | –
4 | CN(C)C(=S)SSC(=S)N(C)C | inactive | inactive | inactive | inactive | inactive | inactive | inactive | inactive | – | inactive | 47.3 nM (active) and 240 nM (active) and 24.3 nM (active) | 106 nM (active) and 107 nM (active) and 19.3 nM (active) | 106 nM (active) and 135 nM (active) and 19.3 nM (active) | 535 nM (active) and 85.9 nM (active) and 34.7 nM (active) | 393 nM (active) and 269 nM (active) and 154 nM (active) | -15.4% [inconclusive] (active) and -4.77% [inconclusive] (active) | inactive | inactive and 170 nM (active) and 61.1 nM (active) | – | –
5 | Nc1ccc(N=Nc2ccccc2)cc1 | inactive | inactive | inactive | inactive | inactive | inactive | inactive | inactive | inactive | – | 61.1 µM (active) | 61.1 µM (active) | 56.1 µM (active) | – | – | – | – | – | 54.9 µM (active) | –
6 | CCOP(=S)(NC(C)C)Oc1ccccc1C(=O)OC(C)C (stereo unspecified) | inactive | inactive | inactive | inactive | inactive | inactive | inactive | inactive | inactive | – | 15.4 µM (active) | 13.7 µM (active) | 17.2 µM (active) | – | 61.1 µM (active) | – | – | – | – | –
7 | COP(=S)(NC(C)C)Oc1ccc(C)cc1[N+](=O)[O-] (stereo unspecified) | inactive | inactive | inactive | inactive | inactive | inactive | inactive | inactive | inactive | inactive | 54.5 µM (active) | – | 61.1 µM (active) | inactive | – | – | – | – | – | –
8 | Clc1ccc(C(c2ccc(Cl)cc2)C(Cl)Cl)cc1 | inactive | inactive | inactive | inactive | inactive | inactive | inactive | inactive | inactive | – | 39.2 µM (active) and 19.3 µM (active) | – | 27.8 µM (active) and 10.9 µM (active) | inactive | inactive | – | – | – | 24.9 µM (active) | –
9 | NC1CCC(CC2CCC(N)CC2)CC1 (stereo unspecified) | inactive | inactive | inactive | inactive | inactive | inactive | inactive | inactive | inactive | inactive | – | – | – | inactive | – | – | – | – | inactive | –
10 | N#CSCc1ccccc1 | inactive | inactive | inactive | inactive | inactive | inactive | inactive | inactive | inactive | inactive | inactive | inactive | inactive | inactive | – | – | – | – | – | –
11 | O=[N+]([O-])C(Br)Br | inactive | inactive | inactive | inactive | inactive | inactive | inactive | inactive | inactive | inactive | – | – | – | inactive | inactive | – | inactive | inactive | inactive | inactive
12 | C[C@H]1[C@H](c2ccc(Cl)cc2)SC(=O)N1C(=O)NC1CCCCC1 | inactive | inactive | inactive | inactive | inactive | inactive | inactive | inactive | inactive | inactive | – | – | – | inactive | inactive | – | inactive | – | – | inactive
13 | FC(F)C(F)(F)OCC(Cn1cncn1)c1ccc(Cl)cc1Cl (stereo unspecified) | inactive | inactive | inactive | inactive | inactive | inactive | inactive | inactive | inactive | inactive | 3.05 µM (active) | 4.83 µM (active) | 7.65 µM (active) | 54.6 µM (active) | – | – | – | – | – | –
14 | O=S1(=O)OCC2C(CO1)C1(Cl)C(Cl)=C(Cl)C2(Cl)C1(Cl)Cl (stereo unspecified) | inactive | inactive | inactive | inactive | inactive | inactive | inactive | inactive | inactive | – | 24.3 µM (active) | 10.9 µM (active) | 27.3 µM (active) | – | – | – | – | – | 17.4 µM (active) | –
15 | CCCCCON=O | inactive | inactive | inactive | inactive | inactive | inactive | inactive | inactive | – | inactive | inactive | inactive | inactive | inactive | – | – | – | – | – | –
16 | O=[N+]([O-])c1ccc(Cl)c(Cl)c1Cl | inactive | inactive | inactive | inactive | inactive | inactive | inactive | inactive | – | inactive | inactive | inactive | inactive | inactive | – | – | – | – | – | –
17 | O=[N+]([O-])c1cccc2cccc([N+](=O)[O-])c12 | inactive | inactive | inactive | inactive | inactive | inactive | inactive | inactive | inactive | inactive | – | 61.4 µM (active) | 61.4 µM (active) | inactive | inactive | – | – | – | – | –
